Records with an inconclusive call do not appear. A call without a number means that no potency is given here. Active and inactive are the calls of the source. Calls follow the shape of the dose curve; as a rule, active = well fitted cell-killing curve with a large enough effect in the repeat runs; inconclusive = weak or mixed curves, or effect the other way; inactive = flat fitted curve, though single readings scatter.
experiment: qHTS RealTime-Glo MT Cell Viability Assay in HepG2 cells - 40 hour (AID 1224870); settings: RealTime-Glo luminescence; series mostly up to 76.8 µM; also: nearly all actives have a fitted effect of over 50% in size
Description: National Center for Advancing Translational Sciences [NCATS]
NIH Chemical Genomics Center [NCGC]
U.S. Environmental Protection Agency [EPA]
National Institutes of Environmental Health Sciences [NIEHS]
National Toxicology Program [NTP]
U.S. Food and Drug Administration [FDA]
Measure of cell viability is critical in the cell-base assay. Analysis of cell viability is necessary for the characterization of cell responses to cytotoxic drugs and environmental stress. A RealTime-Glo MT Cell Viability Assay to monitor cell viability in real time of continues cell culture during 40 hours of compound treatment was used to screen Tox21 10K library compounds in HepG2 cells. The RealTime-Glo MT Cell Viability Assay is a nonlytic, homogeneous, bioluminescent method to measure cell viability in real time using a simple, plate-based method. The assay involves adding NanoLuc luciferase and a cell-permeant prosubstrate to cells in culture. Viable cells reduce the proprietary prosubstrate to generate a substrate for NanoLuc luciferase. This substrate diffuses from cells into the surrounding culture medium, where it is rapidly used by the NanoLuc Enzyme to produce a luminescent signal. The signal correlates with the number of viable cells, making the assay well suited for cytotoxicity studies.
Tox21 Assay Protocol Summary:
The mixture of HepG2 cell suspension and reagents were dispensed at 600cells/6 ul/well in 1536-well tissue culture treated black solid bottom plates using a Multidrop dispenser. After the assay plates were incubated at a 37 C/5% CO2 incubator for 5 hours, 23 nL of compounds dissolved in DMSO, positive and negative controls was transferred to the assay plate by a pintool work station. The plates were incubated at 37 C for 40 hours. The luminescence intensity were measured at 0h, 8h, 16h, 24h, 32h and 40h time points using ViewLux plate reader during compound treatment.
Potency is read from the fitted curve at half-maximal effect.

Q: With CCC(C)c1cc(C(C)(C)C)c(O)c(C(C)(C)C)c1 (stereo not given) as the molecule, how does the Potency read?
A: inactive

Q: For CC1CCC(=O)C1=O (stereo not given), which Potency is on record?
A: inactive

Q: Which Potency does the source give for CCOc1ccc(O)cc1 here?
A: inactive

Q: With Nc1cccc(S(=O)(=O)c2cccc(N)c2)c1 as the molecule, how does the Potency read?
A: inactive

Q: With CCCCc1nc2cccnc2n1Cc1ccc(-c2ccccc2-c2nnn[nH]2)cc1 as the molecule, how does the Potency read?
A: inactive

Q: For CC(C)O.CC(C)O.CCOC(=O)/C=C(\C)O.CCOC(=O)/C=C(\C)O.[Ti], which Potency is on record?
A: inactive

Q: Which Potency does the source give for CC(C)(C)Cl here?
A: inactive

Q: Which Potency does the source give for COc1cc(C(=O)OCCCN2CCCN(CCCOC(=O)c3cc(OC)c(OC)c(OC)c3)CC2)cc(OC)c1OC here?
A: inactive

Q: For CN1C[C@H]2c3ccccc3Oc3ccc(Cl)cc3[C@@H]2C1, which Potency is on record?
A: inactive

Q: For CN1CCN(C(c2ccccc2)c2ccccc2)CC1, which Potency is on record?
A: inactive

Q: For O=C(OCCCCCCOC(=O)c1ccccc1)c1ccccc1, which Potency is on record?
A: inactive

Q: With C[C@H]1C[C@H]2[C@@H]3CCC4=CC(=O)C=C[C@]4(C)[C@@]3(Cl)[C@@H](O)C[C@]2(C)[C@@]1(O)C(=O)CO as the molecule, how does the Potency read?
A: inactive

Q: For Cc1cccc(C)c1NC(=O)CN(CC(=O)O)CC(=O)O, which Potency is on record?
A: inactive

Q: Which Potency does the source give for CCCOC(C(=O)OC1CCN(C)CC1)(c1ccccc1)c1ccccc1 here?
A: inactive

Q: For O=C(NCC1CN(c2ccc(N3CCOCC3=O)cc2)C(=O)O1)c1ccc(Cl)s1 (stereo not given), which Potency is on record?
A: inactive

Q: For Cc1ccc(C(=O)Oc2ccc(C(O)CNC(C)(C)C)cc2OC(=O)c2ccc(C)cc2)cc1 (stereo not given), which Potency is on record?
A: 23.9 µM (active)

Q: For CC(C)Cc1ccc(C(C)C(=O)OCc2ccccn2)cc1 (stereo not given), which Potency is on record?
A: inactive

Q: Which Potency does the source give for CC(C)(COC(=O)c1ccccc1)COC(=O)c1ccccc1 here?
A: inactive

Q: For C/C=C/C=C/CO, which Potency is on record?
A: inactive

Q: With COc1cc(Cl)c(OC)cc1N as the molecule, how does the Potency read?
A: inactive

Q: Which Potency does the source give for CC(=O)[O][Al][O]C(C)=O here?
A: inactive

Q: For CCCCNc1ccc(C(=O)OCCOCCOCCOCCOCCOCCOCCOCCOCCOC)cc1, which Potency is on record?
A: inactive

Q: Which Potency does the source give for Cc1cccc(Nc2ccccc2)c1 here?
A: inactive

Q: With CC(=O)c1ccc2c(c1)N(CCCN(C)C)c1ccccc1S2 as the molecule, how does the Potency read?
A: inactive

Q: Which Potency does the source give for CN(C)c1ccc(C(c2ccccc2)c2ccc(N(C)C)cc2)cc1 here?
A: inactive

Q: For CCC(=O)O[C@]1(C(=O)CCl)[C@@H](C)C[C@H]2[C@@H]3CCC4=CC(=O)C=C[C@]4(C)[C@@]3(F)[C@@H](O)C[C@@]21C, which Potency is on record?
A: inactive

Q: With COc1ccc(C)cc1[N+](=O)[O-] as the molecule, how does the Potency read?
A: inactive

Q: With CCC(C)(C)CC as the molecule, how does the Potency read?
A: inactive

Q: With OCCN1CCN(CCCN2c3ccccc3C=Cc3ccccc32)CC1 as the molecule, how does the Potency read?
A: inactive

Q: With CC(CSC(=O)c1ccccc1)C(=O)N1C[C@@H](Sc2ccccc2)C[C@H]1C(=O)O (stereo not given in full) as the molecule, how does the activity change, negative = cytotoxic read?
A: 2.68% [at 15.8 µM] (inactive)

Q: With O=S(c1cc(Cl)cc(Cl)c1O)c1cc(Cl)cc(Cl)c1O as the molecule, how does the Potency read?
A: inactive

Q: With CCCCC(=O)OCC(=O)[C@H]1[C@H](C)C[C@H]2[C@@H]3C[C@H](F)C4=CC(=O)C=C[C@]4(C)[C@@]3(F)[C@@H](O)C[C@@]21C as the molecule, how does the Potency read?
A: inactive

Q: Which Potency does the source give for CCCCC/C=C\C/C=C\CCCCCCCC(=O)NC(C)c1ccccc1 (stereo not given) here?
A: inactive

Q: With CCN(CC)CCNC(=O)c1cc(Br)c(N)cc1OC as the molecule, how does the Potency read?
A: inactive

Q: For CNC(=O)CN(CCN(CCN(CC(=O)[O-])CC(=O)NC)CC(=O)[O-])CC(=O)[O-].O.[Gd+3], which Potency is on record?
A: inactive

Q: With O=C(O)C1(C(=O)O)CCC1.[NH2-].[NH2-].[Pt+2] as the molecule, how does the Potency read?
A: inactive

Q: Which Potency does the source give for CCCCC here?
A: inactive

Q: With O=C(O)c1ccccc1Cl as the molecule, how does the Potency read?
A: inactive

Q: With Nc1cccc([N+](=O)[O-])c1 as the molecule, how does the Potency read?
A: inactive

Q: Which Potency does the source give for Nc1ncn([C@H]2C[C@H](O)[C@@H](CO)O2)c(=O)n1 here?
A: inactive
